{
  "source": "PubChem BioAssay (Tox21)",
  "key": {"[1]": {"experiment": "qHTS assay to identify small molecule antagonists of the sonic hedgehog signaling (Shh) pathway (AID 1259369; calls by dose curve; further: nearly all actives have a fitted effect of over 45% in size; further: potency means the concentration at half of the fitted maximal effect)", "method_in_brief": "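NIH/3T3-derived 3T3Gli1-Luc cells with stably integrated Gli1-Luc reporter were preincubated 4hr at 37 C, then given compounds in DMSO plus Shh conditioned medium and incubated 24hr. Firefly luciferase luminescence read after 30min reagent at room temperature.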"}, "[2]": {"biological_target": "Estrogen receptor beta (Homo sapiens) (UniProt Q92731)", "sequence (Q92731 whole entry, looked up)": "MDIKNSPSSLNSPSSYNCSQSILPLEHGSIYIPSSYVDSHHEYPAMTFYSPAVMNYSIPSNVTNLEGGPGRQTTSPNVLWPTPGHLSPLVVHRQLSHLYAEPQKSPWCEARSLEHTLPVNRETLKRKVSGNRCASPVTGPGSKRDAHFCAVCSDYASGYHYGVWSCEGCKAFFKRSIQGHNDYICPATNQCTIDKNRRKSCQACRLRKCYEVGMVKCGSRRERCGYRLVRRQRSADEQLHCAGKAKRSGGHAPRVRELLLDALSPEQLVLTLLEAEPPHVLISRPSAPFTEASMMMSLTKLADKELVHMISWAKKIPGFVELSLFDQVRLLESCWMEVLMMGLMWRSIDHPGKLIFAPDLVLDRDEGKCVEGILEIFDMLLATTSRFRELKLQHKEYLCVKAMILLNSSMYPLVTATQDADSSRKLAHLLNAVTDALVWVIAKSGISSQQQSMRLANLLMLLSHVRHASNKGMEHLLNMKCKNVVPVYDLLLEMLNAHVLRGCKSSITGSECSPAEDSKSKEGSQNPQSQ", "experiment": "qHTS assay to identify small molecule antagonists of the estrogen receptor beta (ER-beta) signaling pathway (AID 1259378; active means well fitted inhibition curve with a large enough effect in the signal ratio in the repeat runs, not every such curve was filed as active; the % refers to the signal ratio; further: potency means the concentration at half of the fitted maximal effect)", "method_in_brief": "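Antagonist mode: compounds added to beta-lactamase reporter HEK293T ER-beta-UAS cells stimulated with E2 (1nM final), 16 hr at 37C. LiveBLAzer B/G FRET substrate, 2 hours room temperature, fluorescence read-out.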"}, "[3]": {"experiment": "qHTS assay to identify small molecule agonists of the androgen receptor (AR) signaling pathway in the presence of an antagonist - cell viability counter screen (AID 1259379); further: nearly all actives have a fitted effect of over 25% in size; further: potency means the concentration at half of the fitted maximal effect", "method_in_brief": "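MDA-kb2 human breast carcinoma cells (stable MMTV-luciferase, AR/GR responsive) were seeded 3,000 cells/well, pre-incubated 5 hr at 37C without CO2, then given 3.0uM nilutamide and compounds at 15 concentrations for 16 hr. Viability was read by CellTiter-Fluor fluorescence.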"}, "[4]": {"experiment": "qHTS assay to identify small molecule agonists of the estrogen receptor beta (ER-beta) signaling pathway - cell viability counter screen (AID 1259380); further: nearly all actives have a fitted effect of over 30% in size; further: potency means the concentration at half of the fitted maximal effect", "method_in_brief": "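ER-beta-UAS-bla HEK293T cells in medium with 2% charcoal-stripped FBS were preincubated 6 hr at 37C, dosed with compound in DMSO for 16 hr, then after the bla read, CellTiter-Glo was added for 30 min at room temperature; luminescence recorded.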"}, "[5]": {"experiment": "qHTS assay to identify small molecule antagonists of the estrogen receptor beta (ER-beta) signaling pathway - cell viability counter screen (AID 1259382); further: nearly all actives have a fitted effect of over 55% in size; further: potency means the concentration at half of the fitted maximal effect", "method_in_brief": "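ER-beta-UAS-bla HEK293T cells (2,000/well, 2% charcoal-stripped FBS) were pre-incubated 6 hr at 37C, then given compound plus 1nM final 17-beta-estradiol for 16 hr. Viability was read in the same wells by CellTiter-Glo luminescence after 30 min at room temperature.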"}, "[6]": {"biological_target": "Estrogen receptor (Homo sapiens) (UniProt P03372)", "sequence (P03372 whole entry, looked up)": "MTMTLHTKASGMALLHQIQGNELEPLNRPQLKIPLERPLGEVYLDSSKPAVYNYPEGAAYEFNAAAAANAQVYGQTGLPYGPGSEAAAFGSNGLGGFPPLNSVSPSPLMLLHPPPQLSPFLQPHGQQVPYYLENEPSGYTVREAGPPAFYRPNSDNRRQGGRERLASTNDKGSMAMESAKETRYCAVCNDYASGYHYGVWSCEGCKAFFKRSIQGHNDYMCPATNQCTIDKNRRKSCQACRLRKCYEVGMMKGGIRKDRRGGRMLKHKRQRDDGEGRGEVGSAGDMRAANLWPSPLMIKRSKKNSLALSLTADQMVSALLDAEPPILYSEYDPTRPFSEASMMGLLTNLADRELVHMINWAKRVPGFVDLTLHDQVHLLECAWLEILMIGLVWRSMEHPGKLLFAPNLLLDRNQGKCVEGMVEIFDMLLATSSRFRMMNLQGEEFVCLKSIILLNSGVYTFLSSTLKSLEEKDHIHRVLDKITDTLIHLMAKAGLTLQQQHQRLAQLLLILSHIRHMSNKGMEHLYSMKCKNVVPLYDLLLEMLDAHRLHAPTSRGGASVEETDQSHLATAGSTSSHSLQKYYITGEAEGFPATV", "experiment": "qHTS assay to identify small molecule agonists of the estrogen receptor alpha (ER-alpha) signaling pathway in the presence of an antagonist (AID 1259383; calls by dose curve; further: top concentration of the series differs between compounds; nearly all actives have a fitted effect of over 15% in size)", "method_in_brief": "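VM7Luc4E2 cells (endogenous full-length ER-alpha, 4×ERE-luciferase) were precultured 5 days in phenol red-free medium with 10% charcoal-stripped FBS, given 10.0nM ICI-182,780 (final), then treated with compounds at 15 concentrations for 22hr at 37C; luminescence read with ONE-Glo.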"}, "[7]": {"experiment": "qHTS assay to identify small molecule agonists or antagonists of the thyroid stimulating hormone receptor (TSHR) signaling pathway - wild type cell line counter screen (AID 1259384; calls by dose curve)", "method_in_brief": "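Counter screen in untransfected Hek293: compounds (15-point titration, triplicate) plus phosphodiesterase inhibitor Ro20-1724 added after 18 h plating; 30 min RT. Intracellular cAMP via competitive d2/cryptate immunoassay, 1 h incubation.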"}, "[8]": {"biological_target": "Thyrotropin receptor (Homo sapiens) (UniProt P16473)", "sequence (P16473 whole entry, looked up)": "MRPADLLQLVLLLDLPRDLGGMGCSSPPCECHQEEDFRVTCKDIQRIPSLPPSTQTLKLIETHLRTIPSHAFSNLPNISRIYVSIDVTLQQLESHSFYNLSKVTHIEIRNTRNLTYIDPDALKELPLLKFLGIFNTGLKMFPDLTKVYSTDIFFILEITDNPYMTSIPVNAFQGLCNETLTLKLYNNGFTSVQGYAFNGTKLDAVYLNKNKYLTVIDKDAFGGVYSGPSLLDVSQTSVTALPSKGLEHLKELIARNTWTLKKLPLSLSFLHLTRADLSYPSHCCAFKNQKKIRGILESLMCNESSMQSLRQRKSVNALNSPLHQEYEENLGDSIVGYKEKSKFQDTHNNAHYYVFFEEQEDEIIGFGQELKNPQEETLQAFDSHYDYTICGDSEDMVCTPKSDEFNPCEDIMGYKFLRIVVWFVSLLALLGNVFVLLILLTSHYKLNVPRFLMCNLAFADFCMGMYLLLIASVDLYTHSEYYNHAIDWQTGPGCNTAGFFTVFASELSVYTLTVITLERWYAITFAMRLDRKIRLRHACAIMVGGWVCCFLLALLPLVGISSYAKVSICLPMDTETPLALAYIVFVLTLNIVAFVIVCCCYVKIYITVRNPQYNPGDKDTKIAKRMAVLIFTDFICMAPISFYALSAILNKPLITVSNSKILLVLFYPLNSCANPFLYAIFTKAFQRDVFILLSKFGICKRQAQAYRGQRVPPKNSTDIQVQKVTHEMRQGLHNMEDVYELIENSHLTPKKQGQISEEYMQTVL", "experiment": "qHTS assay to identify small molecule antagonists of the thyroid stimulating hormone receptor (TSHR) signaling pathway (AID 1259385; calls by dose curve; further: nearly all actives have a fitted effect of over 20% in size; further: potency means the concentration at half of the fitted maximal effect)", "method_in_brief": "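Antagonist mode: compound-treated TSHR-expressing HEK293 cells were stimulated with 1.5 ng/mL TSH (final) in presence of Ro20-1724 for 30 min at RT. HTRF cAMP detection after 1 h; each compound tested at 15 concentrations, triplicate.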"}},
  "note": "Values joined by “and” are separate entries in the source; they are usually repeats but may differ in a detail not shown here. Identical values can stand only once. Results filed as inconclusive are left out. A call without a number means that no potency is given here. Where a structure was tested more than once in an assay, its records may differ in their call. Active and inactive are the calls of the source. Unless noted, the call rests on the fitted dose curve; in most records, active means well fitted curve in the direction sought with a large enough effect in the repeat runs; inconclusive means weak or mixed curves; inactive means no such curve, though single readings can be large; an effect the other way counts as inactive or inconclusive.",
  "data": [
    {"smiles": "Nc1ccc(-c2ccc(N)c(Cl)c2)cc1Cl", "values": [
      {"measurement": "Potency", "setting": "[1]", "value": "2.74 µM (active) and 1.01 µM (active)"},
      {"measurement": "Potency", "setting": "[2]", "value": "25.5 µM (active) and 30.6 µM (active)"},
      {"measurement": "Potency", "setting": "[3]", "value": "inactive and 54.5 µM (active)"},
      {"measurement": "Potency", "setting": "[4]", "value": "30.6 µM (active)"},
      {"measurement": "Potency", "setting": "[5]", "value": "61.1 µM (active)"},
      {"measurement": "Potency", "setting": "[6]", "value": "inactive"},
      {"measurement": "Potency", "setting": "[7]", "value": "inactive"},
      {"measurement": "Potency", "setting": "[8]", "value": "inactive and 57 µM (active)"}
    ]},
    {"smiles": "Nc1ccccc1", "values": [
      {"measurement": "Potency", "setting": "[1]", "value": "inactive"},
      {"measurement": "Potency", "setting": "[3]", "value": "inactive"},
      {"measurement": "Potency", "setting": "[4]", "value": "inactive"},
      {"measurement": "Potency", "setting": "[5]", "value": "inactive"},
      {"measurement": "Potency", "setting": "[7]", "value": "inactive"},
      {"measurement": "Potency", "setting": "[8]", "value": "inactive"}
    ]},
    {"smiles": "CNC", "values": [
      {"measurement": "Potency", "setting": "[1]", "value": "inactive"},
      {"measurement": "Potency", "setting": "[3]", "value": "inactive"},
      {"measurement": "Potency", "setting": "[4]", "value": "inactive"},
      {"measurement": "Potency", "setting": "[5]", "value": "inactive"}
    ]},
    {"smiles": "O=[N+]([O-])O", "values": [
      {"measurement": "Potency", "setting": "[1]", "value": "inactive"},
      {"measurement": "Potency", "setting": "[3]", "value": "inactive"},
      {"measurement": "Potency", "setting": "[4]", "value": "inactive"},
      {"measurement": "Potency", "setting": "[5]", "value": "inactive"},
      {"measurement": "Potency", "setting": "[7]", "value": "inactive"},
      {"measurement": "Potency", "setting": "[8]", "value": "inactive"}
    ]},
    {"smiles": "CCCCCCCCCCCCOS(=O)(=O)O", "values": [
      {"measurement": "Potency", "setting": "[1]", "value": "inactive"},
      {"measurement": "Potency", "setting": "[3]", "value": "inactive"},
      {"measurement": "Potency", "setting": "[5]", "value": "54.5 µM (active) and inactive"}
    ]},
    {"smiles": "O=P1(N(CCCl)CCCl)NCCCO1", "note": "(centres undefined)", "values": [
      {"measurement": "Potency", "setting": "[1]", "value": "inactive"},
      {"measurement": "Potency", "setting": "[3]", "value": "inactive"},
      {"measurement": "Potency", "setting": "[4]", "value": "inactive"},
      {"measurement": "Potency", "setting": "[5]", "value": "inactive"},
      {"measurement": "Potency", "setting": "[6]", "value": "inactive"},
      {"measurement": "Potency", "setting": "[7]", "value": "inactive"},
      {"measurement": "Potency", "setting": "[8]", "value": "inactive"}
    ]},
    {"smiles": "C=CCOC(Cn1ccnc1)c1ccc(Cl)cc1Cl", "note": "(centres undefined)", "values": [
      {"measurement": "Potency", "setting": "[1]", "value": "13.7 µM (active) and 9.69 µM (active)"},
      {"measurement": "Potency", "setting": "[3]", "value": "61.3 µM (active) and inactive"},
      {"measurement": "Potency", "setting": "[4]", "value": "27.4 µM (active) and 24.3 µM (active)"},
      {"measurement": "Potency", "setting": "[5]", "value": "30.7 µM (active) and inactive"},
      {"measurement": "Potency", "setting": "[7]", "value": "inactive"},
      {"measurement": "Potency", "setting": "[8]", "value": "inactive"}
    ]},
    {"smiles": "CCC[N+]1(C)CCCC1", "values": [
      {"measurement": "Potency", "setting": "[1]", "value": "inactive"},
      {"measurement": "Potency", "setting": "[3]", "value": "inactive"},
      {"measurement": "Potency", "setting": "[4]", "value": "inactive"},
      {"measurement": "Potency", "setting": "[5]", "value": "inactive"}
    ]},
    {"smiles": "CCCCCCCCCCCC(=O)O", "values": [
      {"measurement": "Potency", "setting": "[1]", "value": "inactive"},
      {"measurement": "Potency", "setting": "[3]", "value": "inactive"},
      {"measurement": "Potency", "setting": "[4]", "value": "43.3 µM (active)"},
      {"measurement": "Potency", "setting": "[5]", "value": "inactive"},
      {"measurement": "Potency", "setting": "[7]", "value": "inactive"},
      {"measurement": "Potency", "setting": "[8]", "value": "inactive"}
    ]},
    {"smiles": "C[N+](C)(C)Cc1ccccc1", "values": [
      {"measurement": "Potency", "setting": "[1]", "value": "inactive"},
      {"measurement": "Potency", "setting": "[3]", "value": "inactive"},
      {"measurement": "Potency", "setting": "[4]", "value": "inactive"},
      {"measurement": "Potency", "setting": "[5]", "value": "inactive"},
      {"measurement": "Potency", "setting": "[6]", "value": "inactive"},
      {"measurement": "Potency", "setting": "[7]", "value": "inactive"},
      {"measurement": "Potency", "setting": "[8]", "value": "inactive"}
    ]},
    {"smiles": "O=C(O)C(Cl)(Cl)Cl", "values": [
      {"measurement": "Potency", "setting": "[1]", "value": "inactive"},
      {"measurement": "Potency", "setting": "[3]", "value": "inactive"},
      {"measurement": "Potency", "setting": "[4]", "value": "inactive"},
      {"measurement": "Potency", "setting": "[5]", "value": "inactive"},
      {"measurement": "Potency", "setting": "[7]", "value": "inactive"},
      {"measurement": "Potency", "setting": "[8]", "value": "inactive"}
    ]},
    {"smiles": "Oc1cccc2cccnc12", "values": [
      {"measurement": "Potency", "setting": "[3]", "value": "6.14 µM (active) and 9.69 µM (active) and inactive"},
      {"measurement": "Potency", "setting": "[4]", "value": "1.38 µM (active) and 1.22 µM (active) and inactive"},
      {"measurement": "Potency", "setting": "[5]", "value": "inactive"}
    ]},
    {"smiles": "COc1ccc(N)cc1", "values": [
      {"measurement": "Potency", "setting": "[1]", "value": "inactive"},
      {"measurement": "Potency", "setting": "[3]", "value": "inactive"},
      {"measurement": "Potency", "setting": "[4]", "value": "inactive"},
      {"measurement": "Potency", "setting": "[5]", "value": "inactive"},
      {"measurement": "Potency", "setting": "[7]", "value": "inactive"},
      {"measurement": "Potency", "setting": "[8]", "value": "inactive"}
    ]},
    {"smiles": "O=C(O)c1nc(Cl)ccc1Cl", "values": [
      {"measurement": "Potency", "setting": "[1]", "value": "inactive"},
      {"measurement": "Potency", "setting": "[3]", "value": "inactive"},
      {"measurement": "Potency", "setting": "[4]", "value": "inactive"},
      {"measurement": "Potency", "setting": "[5]", "value": "inactive"},
      {"measurement": "Potency", "setting": "[6]", "value": "inactive"},
      {"measurement": "Potency", "setting": "[7]", "value": "inactive"},
      {"measurement": "Potency", "setting": "[8]", "value": "inactive"}
    ]},
    {"smiles": "CCCCCCCCCCn1cc[n+](C)c1", "values": [
      {"measurement": "Potency", "setting": "[4]", "value": "inactive and 2.73 µM (active)"},
      {"measurement": "Potency", "setting": "[5]", "value": "inactive"}
    ]},
    {"smiles": "C1CCC(NC2CCCCC2)CC1", "values": [
      {"measurement": "Potency", "setting": "[1]", "value": "inactive"},
      {"measurement": "Potency", "setting": "[3]", "value": "inactive"},
      {"measurement": "Potency", "setting": "[4]", "value": "inactive"},
      {"measurement": "Potency", "setting": "[5]", "value": "inactive"},
      {"measurement": "Potency", "setting": "[6]", "value": "inactive"},
      {"measurement": "Potency", "setting": "[7]", "value": "inactive"},
      {"measurement": "Potency", "setting": "[8]", "value": "inactive"}
    ]},
    {"smiles": "CC[n+]1ccccc1", "values": [
      {"measurement": "Potency", "setting": "[1]", "value": "inactive and 429 nM (active)"},
      {"measurement": "Potency", "setting": "[3]", "value": "inactive and 24.1 µM (active)"},
      {"measurement": "Potency", "setting": "[4]", "value": "inactive and 60.6 µM (active)"},
      {"measurement": "Potency", "setting": "[5]", "value": "inactive"},
      {"measurement": "Potency", "setting": "[7]", "value": "inactive"},
      {"measurement": "Potency", "setting": "[8]", "value": "inactive"}
    ]}
  ]
}
